Compounds with a hit are over-represented: about 4.6% of the library has one in this group of screens.
HTT-AS promoter – activates huntingtin-antisense promoter activity; HEK293 HTT-AS promoter firefly luciferase reporter, 24 h; response scale: percent change from vehicle, -100% = no light; Potency, µM (highest dose often 57.5 µM), most hits filed as activators; actives 0.24% (n = 48,000); AID 1508624; also: nearly all actives have a fitted effect of over 55% in size
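HEK293 Fluc reporter, 2,500 cells/well, 24 h pre-culture; cpds up to 57.5 uM final, 24 h 37 degrees C; Dual-Glo, 10 min RT; normalized vehicle = 0%, zero RLU = -100%.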
HTT promoter inh – inhibits huntingtin promoter activity; AID 1508623; HEK293 HTT promoter firefly luciferase reporter, 24 h; actives 0.93% (n = 48,000); Potency, µM (highest dose often 57.5 µM), actives largely listed as inhibitors; also: nearly all actives have a fitted effect of over 50% in size
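Quantitative HTS used concentration series of up to 57.5 uM final on HEK293 luciferase reporter cells, 24 h at 37 degrees C. Readout was Dual-Glo firefly luminescence.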
DRV1 agonist – activates human resolvin D1 receptor GPR32 | CHO-K1 GPR32 beta-arrestin PathHunter luminescence, 90 min; zero percent set by DMSO-only wells | activation, % at 76.9 µM | actives 2.5% (n = 48,000) | O75388;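 active = activation of at least 60% and not above a set upper limit, about 1 call in 100 departs from these limits; inconclusive = activation of 40% to 60%, or above that upper limit; inactive = activation under 40%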
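Agonism was scored by beta-Gal fragment complementation (chemiluminescent read, 1 h detection at ambient temperature) reporting beta-arrestin binding to GPR32 in engineered CHO-K1 cells. Compound treatment lasted 90 min at 37 C, normalized to a DMSO basal control.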
NTMT1 inh – blocks human N-terminal methyltransferase 1 activity; Q9BV86; NTMT1 MTase-Glo SAH luminescence, purified enzyme; Potency, µM (highest dose often 114 µM), actives largely listed as inhibitors; actives 2.5% (n = 59,000); also: nearly all actives have a fitted effect of over 65% in size
Target sequence (Q9BV86 whole entry, looked up): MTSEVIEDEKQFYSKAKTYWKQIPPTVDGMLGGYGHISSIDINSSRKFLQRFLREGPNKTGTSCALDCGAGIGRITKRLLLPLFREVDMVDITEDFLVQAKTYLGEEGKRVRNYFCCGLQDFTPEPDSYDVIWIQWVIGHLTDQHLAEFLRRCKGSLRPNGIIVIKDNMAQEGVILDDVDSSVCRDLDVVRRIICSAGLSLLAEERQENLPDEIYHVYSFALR
Of the large screens only hits and unclear results are named; the others gave an inactive call; ! = repeats disagree. Unless noted, calls follow the shape of the dose curve; as a rule, active = well fitted curve in the direction sought with a large enough effect; inconclusive = small, poorly fitted or top-dose-only effect, or another doubt; inactive = no such curve, though single readings can be large; an effect the other way counts as inactive or inconclusive.

CCCCOc1cccc(C(=O)N(Cc2ccc(C)o2)c2ccccn2)c1	HTT promoter inh 28.2µM
CCc1ccccc1NC(=O)c1c(NC(=O)c2ccccc2)sc2c1CCCC2	none
Cc1ccccc1OCC(O)Cn1c(=N)n(CCN2CCCCC2)c2ccccc21 (stereo not given)	HTT promoter inh inconclusive, NTMT1 inh inconclusive
COc1ccc(OCC(=O)NCC(c2ccc(Cl)cc2)N2CCCCC2)cc1 (stereo not given)	NTMT1 inh inconclusive
FC(F)(F)c1ccc(-c2nc(-c3nnc4n3CCCCC4)c(C(F)(F)F)o2)cc1	none (no result: HTT-AS promoter, HTT promoter inh, DRV1 agonist)
COc1ccc2cc1Oc1cc3c(cc1OC)CC[N+](C)(C)[C@H]3Cc1ccc(cc1)Oc1c(OC)c(OC)cc3c1[C@@H](C2)[N+](C)(C)CC3	NTMT1 inh 13µM
Cc1ccc(C(=O)NCC(c2ccc3c(c2)OCO3)N2CCN(c3ccc(F)cc3)CC2)cc1 (stereo not given)	HTT promoter inh 22.4µM
CC(=O)Nc1ccc(S(=O)(=O)Nc2nc3n(n2)C(c2ccccc2)C=C(c2ccc(Cl)cc2)N3)cc1 (stereo not given)	DRV1 agonist 83.5
Cc1cc(C(=O)C(=O)Nc2nnc(C(C)C)s2)c(C)n1-c1ccccc1	HTT promoter inh 6.3µM
CC1=C(C(=O)Nc2ccc(C)cc2)C(c2ccc(Cl)cc2)n2nnnc2N1 (stereo not given)	none
Cc1ccc(C)c(Nc2nn3c(=O)c4cc5c(cc4nc3s2)OCO5)c1	DRV1 agonist 63
OCCN(CCO)c1ncnc2c1cnn2-c1ccc(F)cc1	HTT-AS promoter 7.9µM
CC1(C)O[C@]23C[C@H]1C[C@H](OC(=O)c1ccoc1)[C@]2(C)[C@@H](OC(=O)c1ccoc1)CCC3(C)O (stereo not given in full)	none (no result: HTT-AS promoter, HTT promoter inh, DRV1 agonist)
Cc1cccc(N2CCN(C(=O)Cn3c(C)c4cnn(-c5ccccc5)c(=O)c4c3C)CC2)c1C	HTT promoter inh 10µM
CC1=C(c2ccc(Cl)cc2)S(=O)(=O)N=C1N1CCC(C(=O)NCCc2ccco2)CC1	HTT promoter inh inconclusive
Cc1cccc(-c2nnc(SCCC(=O)O)o2)c1	HTT promoter inh 0.25µM, NTMT1 inh inconclusive
COc1ccc(COC(=O)c2[nH]c3c(c2C)C(=O)CC(c2ccc(OC)c(OC)c2)C3)cc1 (stereo not given)	HTT promoter inh 10µM
COc1cc(NC(=O)Cn2nc(C(F)(F)F)c3c2CCCC3)cc(OC)c1OC	HTT promoter inh 22.4µM
Cc1c(P(=O)(c2ccccc2)c2ccccc2)c2ccccc2n1C	NTMT1 inh 79µM (no result: HTT-AS promoter, HTT promoter inh, DRV1 agonist)
O=C(NCCn1cc(SCc2ccc(F)cc2)c2ccccc21)c1cccs1	HTT promoter inh 28µM
O=C(CCCCn1c(=O)[nH]c2ccsc2c1=O)N1CCN(c2cccc(C(F)(F)F)c2)CC1	HTT promoter inh inconclusive, DRV1 agonist 74.0
O=C(O)c1cccc(CN2C(=O)/C(=C(\c3ccccc3)c3ccc(Cl)cc3)c3ccccc32)c1	NTMT1 inh 28µM (no result: HTT-AS promoter, HTT promoter inh, DRV1 agonist)
OCc1cnc(SCc2cccc(F)c2)n1Cc1ccc(F)cc1	DRV1 agonist 89
CN1CCN(c2nc3c(S(=O)(=O)c4ccc(Cl)cc4)nnn3c3ccsc23)CC1	NTMT1 inh 79µM
COc1ccc(-n2cc(-c3ccccc3)c3c(SC(C)C(C)=O)ncnc32)cc1 (stereo not given)	DRV1 agonist 99
Cc1ccc(C)c(-c2[nH]c3c(c2-c2c(-n4cccc4)n(C)c(=O)[nH]c2=O)c(=O)[nH]c(=O)n3C)c1	NTMT1 inh 89µM
COc1ccc(C(=O)NCC(c2ccc3c(c2)OCO3)N2CCN(c3ccc(F)cc3)CC2)cc1 (stereo not given)	HTT promoter inh inconclusive
Cc1cc(Nc2cccc(O)c2)c2cccc(Br)c2n1	DRV1 agonist 119.3
c1cn2cc(-c3ccc4cn[nH]c4c3)nc(Nc3ccc(N4CCOCC4)cc3)c2n1	NTMT1 inh 20µM (no result: HTT-AS promoter, HTT promoter inh, DRV1 agonist)
C=C1CC2[C@@]3(C)C=CC(=O)C(C)(C)C3=C(O)C(=O)[C@@]2(C)C2(C(=O)OC)C(=O)C(C)OC(=O)[C@@]12C (stereo not given in full)	none (no result: HTT-AS promoter, HTT promoter inh, DRV1 agonist)
CCCCN(C)C(=O)Cn1nc(-c2ccccc2C)ccc1=O	none (no result: HTT-AS promoter, HTT promoter inh, DRV1 agonist)
COc1ccc(C2C=C(c3ccccc3)Nc3nc(NS(=O)(=O)c4ccc(Cl)cc4)nn32)cc1 (stereo not given)	DRV1 agonist inconclusive, NTMT1 inh inconclusive
CCOC(=O)C1CCCN(C(=O)c2cc3c(=O)n(C)c4ccccc4c3s2)C1 (stereo not given)	HTT promoter inh inconclusive, DRV1 agonist 103.3
Cc1ccc(S(=O)(=O)Nc2nc3n(n2)C(c2ccc(Cl)cc2)C=C(c2ccccc2)N3)cc1 (stereo not given)	DRV1 agonist 88.5, NTMT1 inh 35.5µM
O=C(/C=C/c1cccnc1)NCCCCC1CCN(C(=O)c2ccccc2)CC1	none (no result: HTT-AS promoter, HTT promoter inh, DRV1 agonist)
